Source: PubChem BioAssay
SARS PLpro yeast: qHTS of Yeast-based Assay for SARS-CoV PLP; S. cerevisiae expressing SARS-CoV PLpro, growth rescue; Potency, µM (highest dose often 32.9 µM), for the others: at the highest dose activity, positive = growth rescue, most hits filed as activators; 330,000 compounds, 0.19% hits; calls by dose curve; also: 0% is about no effect; nearly all actives have a fitted effect of over 55% in size
Pf growth 96h: Primary qHTS for delayed death inhibitors of the malarial parasite plastid, 96 hour incubation; P. falciparum luciferase reporter growth, 96 h; Potency, µM (titrated, usually from 28.7 µM), without a hit: at the highest dose activity change, negative = inhibition, actives largely listed as inhibitors; 320,000 compounds, 6.9% hits; AID 504834, 2011; also: % is scaled to controls: 0 for no effect and ±100 for the full control effect
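Two-generation exposure (96 h) targets delayed-death phenotype. Reporter parasites carrying integrated firefly luciferase, in red cells at 2% hematocrit and 0.05% parasitemia final, kept at 37 C, 5% CO2; luminescence loss indicates inhibition.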
RE007 growth inh: qHTS Assay for Inhibitors of the HIV-1 protein Vpr. S. pombe RE007 Vpr strain, BacTiter-Glo ATP luminescence, 24 h. Potency, µM (highest dose often 92.2 µM), inactives show at the top dose activity change, negative = less growth, hits mostly inhibitors. 360,000 compounds, 0.21% hits. AID 651644, 2012; active = well fitted falling curve with a large enough effect; inconclusive = small, poorly fitted or top-dose-only effect; inactive = no such curve, though single readings can be large or run the other way; also: % is scaled to controls: 0 for no effect and ±100 for the full control effect; nearly all actives have a fitted effect of over 50% in size
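Fission yeast strain RE007, carrying one chromosomally integrated HIV-1 vpr copy, was seeded at OD 0.01 in PMG+AL medium with 23 nL pinned compound. After 24 h at 30 °C and 99% humidity, viability was read by BacTiter-Glo luminescence.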
Pf growth 48h: Primary qHTS for delayed death inhibitors of the malarial parasite plastid, 48 hour incubation | P. falciparum luciferase growth in erythrocytes, 48 h | Potency, µM (top dose mostly 28.7 µM), without a hit: at the highest dose activity change, negative = inhibition, most hits filed as inhibitors | 310,000 compounds, 5.9% hits; also: % is scaled to controls: 0 for no effect and ±100 for the full control effect
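In quantitative HTS format, infected erythrocytes bearing luciferase-reporter parasites were treated for a single generation at 37 C. Luminescence after adding detection reagent served as the growth measure.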
NS1 function inh: qHTS Assay for Inhibitors of Influenza NS1 Protein Function; 270,000 compounds, 0.4% hits; Potency, µM (highest dose often 46.1 µM), for inactives: top-dose activity, positive = more growth; calls by dose curve; also: actives are rising curves; nearly all actives have a fitted effect of over 50% in size
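Growth recovery, yeast-based: influenza A NS1 expressed in S. cerevisiae causes slow growth, and suppressors are detected by OD600. The parent strain without NS1 is used as positive control.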
* hit, by the source's call; ? = inconclusive; nt = no result shown; [ ] = another dose, or the depositor's remark. The list is not random: actives were taken first. Their share in the collection is about 9.5%. Unless noted, calls follow the shape of the dose curve; as a rule, active = well fitted inhibition curve with a large enough effect; inconclusive = small, poorly fitted or top-dose-only effect, or another doubt; inactive = no such curve, though single readings can be large or run the other way. Potency is read from the fitted curve at half-maximal effect.

SMILES	SARS PLpro yeast	Pf growth 96h	RE007 growth inh	Pf growth 48h	NS1 function inh
O=C(NCc1ccccc1)c1cc(C2CCCCN2C(=O)OCCF)on1 (stereo not drawn)	nt	nt	3%	nt	nt
CC1=C(C(=O)OCc2ccccc2)C(c2ccccc2)NC(=O)N1CCCCCC(=O)O (stereo not drawn)	19%	?	11%	-21%	-14%
CCn1c(SCC(=O)NC2CCCc3ccccc32)nnc1-c1cccs1 (stereo not drawn)	7%	?	21%	-14%	6%
O=C(c1cc(-c2ccncc2)nc2ccc(Br)cc12)N1CCN(Cc2ccc3c(c2)OCO3)CC1	-2%	5%	-1%	10µM*	-2%
COc1ccc2cc(C(C)c3nc4ccccc4c(=O)n3N)ccc2c1 (stereo not drawn)	?	1.2µM*	29%	?	0%
Cc1cc(OC(C)C(=O)NCC2CCC(C(=O)O)CC2)c2c(C)c(Cc3ccccc3)c(=O)oc2c1 (stereo not drawn)	1%	10µM*	4%	?	11%
c1c[nH]c(CN2CCN(Cc3ncc[nH]3)CC2)n1	nt	nt	-7%	nt	-10%
Cc1cccc(Cn2nnc3c2C(=O)c2ccccc2C3=O)c1	6%	2.9µM*	-11%[3.69 µM]	?	-5%
CCOc1cccc(N(C(=O)C2COc3ccccc3O2)C(C(=O)NC2CCCCC2)c2ccc(O)cc2)c1 (stereo not drawn)	11%	57%	-5%	13µM*	7%
CN(/N=C/C=C/c1ccccc1)C1=NS(=O)(=O)c2ccccc21	?	?	-15%	26%	4%
CC(=O)NC12CC3CC(C1)CC(C(=O)Nc1nccs1)(C3)C2	2%	6.6µM*	-1%	?	-2%
CN(Cc1ccc(OC(F)F)cc1)C(=O)c1cccc(S(=O)(=O)N2CCN(Cc3ccccc3)CC2)c1	nt	nt	-12%	nt	nt
COc1ccc(CNS(=O)(=O)c2cn(C)c(=O)n(C)c2=O)cc1	2%	31%	1%	25%	4%
COCCn1nc2cc(C(=O)NCC34CC5CC(CC(C5)C3)C4)ccc2c1OC	1%	-3%	19%	?	28%
O=C(NC1CC1)c1ccc(CS(=O)c2ccc(Br)cc2)o1 (stereo not drawn)	-4%	10µM*	17%	16%	0%
O=C(NCC(c1ccco1)N1CCCC1)c1cn(Cc2ccccc2)nc1-c1ccccc1 (stereo not drawn)	3%	9.3µM*	-3%	?	nt
Cn1c(=O)n(Cc2ccccc2)c(=O)c2c1nc1n2CCCN1CCc1ccccc1	-14%	3.3µM*	-12%	nt	25%
COc1ccc(OC)c(N(CC(=O)NCC2CCCO2)S(=O)(=O)c2ccccc2)c1 (stereo not drawn)	2%	-9%	-8%	7%	4%
CCCCC(=O)NC(c1ccc(OC)c(OC)c1)c1c(O)ccc2ccccc12 (stereo not drawn)	1%	12µM*	-15%	?	18%
N#CCCN1CCN(C(=O)c2c(N)no[n+]2[O-])CC1	0%	?	5%	5%	nt
COc1cccc(N2CCN(CC(=O)Nc3ccccc3C(=O)NCCc3ccccc3)CC2)c1	-2%	?	?	?	nt
COC(=O)c1oc2ccccc2c1NC(=O)c1ccccc1O	-2%	54%	-4%	10µM*	-4%
O=C(CNC(=O)c1cccs1)Nc1ccc(N2CCOCC2)cc1	0%	94%	3%	74%	nt
NC(=O)c1ccsc1NC(=O)CSc1nnc(NC2CC2)s1	0%	nt	7%	nt	nt
CSc1ccccc1OCc1cc(C(=O)NCc2cccc(C)n2)no1	1%	4.1µM*	-12%	-9%	-9%
SMILES	SARS PLpro yeast	Pf growth 96h	RE007 growth inh	Pf growth 48h	NS1 function inh
O=C(NCc1ccc(F)cc1)c1c2c(nc3ccccc13)CCN(Cc1ccccc1)C2	?	0%	13%	?	1%
CCN(CC)C(=O)CSc1nnc(CSc2ncccn2)n1C	3%	10%	14%	1%	3%
COC(=O)C1=C2SCC(=O)N2C(N)=C(C#N)C1	1%	-10%	23%	-4%	5%
CC(C)(C)c1cc(CCC(=O)N2CCC2)cc(C(C)(C)C)c1O	-8%	24%	-9%	26%	-86%
CCOC(=O)C1=C(C)NC(=O)N[C@@H]1c1coc2cc(C)cc(C)c2c1=O	nt	nt	nt	nt	-23%
COc1cccc(C2=CC(=O)C[C@H](c3ccc(Cl)cc3)C2)c1	-14%	?	-9%	2.9µM*	nt
CCOC(=O)C1(C)CCCN1C(=O)c1cc(F)ccc1C (stereo not drawn)	nt	nt	-3%	nt	nt
CCOC(=O)N1CCC(NC(=O)c2cc3sccc3n2CC)CC1	-2%	5.2µM*	6%	15%	-1%
COc1ccc(Nc2nc3ccccc3c(=O)[nH]2)cc1	3%	4.7µM*	1%	2.1µM*	-8%
Nc1nc2c(Cl)ccc(Cl)c2s1	2%	8.3µM*	-7%	?	nt
Cc1cc(C)cc(OCC(=O)NN2Cc3ccccc3C2=N)c1	9%	6.6µM*	-11%	nt	2%
CCOC(=O)C1(CCOc2ccccc2)CCN(Cc2ccc(O)cc2)CC1	-4%	0%	-9%	13µM*	0%
Cc1cc(C)cc(-n2c(C)c3c(C)nnc(C)c3c2C)c1	-17%	?	-7%	?	6%
CSc1ccc(/C=C(\C#N)C(=O)Nc2cccc(C)c2)cc1	16%	?	21%	2%	1%
CN(C)CCCN(C(=O)c1cc(-c2cccs2)nc2ccccc12)c1nc2ccc(F)cc2s1	-15%	2.1µM*	11%	3.3µM*	-19%
COc1ccc(OCC(=O)Nc2cccc(NC(=O)c3ccco3)c2)cc1	-2%	24%	-18%	-8%	-1%
CCOC(=O)c1c(-c2ccccc2Cl)csc1NC(=O)CSc1nc(C)cc(=O)[nH]1	20%	12µM*	nt	-24%	4%
Cc1ccc2c(c1)c(Sc1ccccc1)c(CC(=O)O)n2C	-9%	1%	1%	2%	5%
Cc1ccc(C)c(CSc2ncccc2C(=O)O)c1	?	7.4µM*	0%	10%	-22%
COc1ccc(-c2[nH]ncc2CN2CCC(O)(c3ccc(Cl)cc3)CC2)cc1	0%	12µM*	-5%	?	2%
CN(C)S(=O)(=O)c1ccc(N2CCCC2)c(C(=O)NCC2CCCCC2)c1	0%	?	9%	9.3µM*	nt
C#CCOCCOCCOCCNc1nc(N2CCN(C(=O)[C@H]([C@@H](C)CC)n3cc(CCCCN)nn3)CC2)nc(N2CCN(C(=O)[C@H]([C@@H](C)CC)n3cc(CCCN=C(N)N)nn3)CC2)n1	8%	7.4µM*	-10%	?	nt
CCCCC1CCC(C(=O)N(C)CC(=O)Nc2cccc(OC)c2)CC1 (stereo not drawn)	1%	?	3%	?	nt
Cc1ccc2c(c1)C(=NC1CCCCC1)c1cc3ccccc3nc1-2	-8%	267%	-25%	172%	-8%
